The record followed here is PubChem BioAssay (NCATS).

Records with an inconclusive call do not appear. The source made the active and inactive calls. Unless noted, the call rests on the fitted dose curve; in most records, active means well fitted curve in the direction sought with a large enough effect; inconclusive means small, poorly fitted or top-dose-only effect, or another doubt; inactive means no such curve, though single readings can be large; an effect the other way counts as inactive or inconclusive. Starred links: 1 amine or outer side, 2 acyl side, 3 side chain; linkers in the order of their positions; H or OH if unused. Positions of bridges follow the written chain, without caps; N, C: chain ends. Non-standard residues stand in square brackets, D forms with d. Residues, ends and D or L forms follow the SMILES beside them. *: point of attachment. X4 = NC1=N[C@@H](O)C[C@H]([C@H](N[*:1])C(=O)[*:2])N1; ΔAla(3-NHCONH2) = NC(=O)NC=C(N)C(=O)O; β3hOrn = NCCC[C@H](N)CC(=O)*; Dap = NC[C@H](N)C(=O)O

A short description of experiment [1]: qHTS Assay for Identification of Small Molecule Agonists for Hypoxia Response Element Signaling Pathway (AID 914; active means well fitted activation curve with a large enough effect in the signal ratio, with a control signal flat, not every such curve was filed as active; the % refers to the signal ratio; further: potency means the concentration at half of the fitted maximal effect). The note with it: ME-180 (cervical carcinoma) HRE-bla reporter, beta-lactamase ratio, CoCl2, 17 h; activation: stronger effect = higher value. Summed up: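 AC50 values come from titration-series %Activity, taken as the 460/530nm ratio of CCF4 fluorescence (excitation 405nm). CellSensor HRE-bla ME-180 cells were treated 17 hours at 37 C with compound plus an EC50 level of CoCl2.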
A general note: Quantitative high-throughput screening tests each substance at several concentrations.

The target in experiment [2] is Dual specificity protein kinase CLK4 (Homo sapiens) (UniProt Q9HAZ1). As to the kind of experiment: qHTS Assay for Inhibitors of CDC-like Kinase 4 (ADP-FP Assay) (AID 1795). Further: potency means the concentration at half of the fitted maximal effect; nearly all actives have a fitted effect of over 60% in size. Particulars: Transcreener ADP fluorescence polarization; series mostly up to 50 µM. The method, boiled down:
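Recombinant Clk4 (6.25 nM) phosphorylated 100 uM RS repeat peptide with 1 uM ATP in 25 mM Tris pH 7.5, 10 mM MgCl2, 0.5 mM EGTA, 2.5 mM DTT, 0.01% Triton X-100 for 1 h. ADP was detected by Transcreener ADP2 competitive fluorescence polarization after 30 min at room temperature.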

Experiment [3] deals with ATP-dependent 6-phosphofructokinase (Trypanosoma brucei brucei) (UniProt O15648). Nature of the experiment: qHTS Assay to Find Inhibitors of T. brucei phosphofructokinase: hit validation (AID 492961).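 Further: luminescence reports ADP formed as PFK phosphorylates fructose-6-phosphate with ATP; on the % scale 0 is the no-effect control and ±100 the full control effect.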 The note with it: T. brucei PFK, ADP-Glo luminescence; series mostly up to 24.3 µM. The method, boiled down: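 ADP-Glo luminescence read-out of ADP formed by 1.25 nM PFK from 0.1 mM ATP and 0.5 mM F6P (TEA pH 8.0, 45 min, RT). Compounds titrated; activity normalized to no-enzyme and full-enzyme controls.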
Chain of ATP-dependent 6-phosphofructokinase (Trypanosoma brucei brucei) (O15648 whole entry, looked up): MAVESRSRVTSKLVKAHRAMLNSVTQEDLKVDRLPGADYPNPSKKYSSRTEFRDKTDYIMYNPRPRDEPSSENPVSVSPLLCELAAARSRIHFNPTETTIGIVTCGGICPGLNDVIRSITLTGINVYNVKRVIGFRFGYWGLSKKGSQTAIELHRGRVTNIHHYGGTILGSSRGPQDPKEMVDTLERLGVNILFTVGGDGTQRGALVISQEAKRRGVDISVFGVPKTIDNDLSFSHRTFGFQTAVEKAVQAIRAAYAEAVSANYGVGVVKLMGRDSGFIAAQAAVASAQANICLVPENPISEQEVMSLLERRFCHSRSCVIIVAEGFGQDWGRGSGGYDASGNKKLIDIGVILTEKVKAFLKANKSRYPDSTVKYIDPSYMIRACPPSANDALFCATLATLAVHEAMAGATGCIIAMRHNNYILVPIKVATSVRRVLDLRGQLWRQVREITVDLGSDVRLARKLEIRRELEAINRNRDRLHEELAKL

Experiment [4] is described as follows: S16 Schwann cell viability assay (CellTiter-Glo assay) (AID 624031).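 Further: plate controls were DMSO-treated cells for no effect and cell-free wells for full effect; nearly all actives have a fitted effect of over 70% in size.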 Particulars: S16 rat Schwann cells viability, 24 h; series mostly up to 25.7 µM. The method, boiled down:
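CellTiter-Glo ATP luminescence counter-screen in untransfected S16 rat Schwann cells, 24h compound exposure at 37 degree Celsius after overnight seeding (500-750 cells/well); response scaled between cell-free wells and DMSO (0% activity), curves classed by r2 and magnitude.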
On the technique in general: ATP-based viability assays read luminescence as a measure of living cells.

Experiment [5] in a line: S16 Schwann cell PMP22 intronic element beta-lactamase assay (AID 624044; calls by dose curve;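 further: 0% = DMSO and -100% = potassium clavulanate positive control; nearly all actives have a fitted effect of over 15% in size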). Particulars: S16 rat Schwann cells, PMP22 element beta-lactamase FRET, 24 h; series mostly up to 17.1 µM. The method, boiled down: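 Beta-lactamase reporter under a PMP22 intronic regulatory element in stable S16 rat Schwann cells; 24 h compound exposure. 460 nm blue signal normalized between DMSO (0%) and potassium clavulanate, with 535 nm FRET tracking viability; curves classed by r2 and response.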

The next experiment deals with ATS189. As to the kind of experiment: qHTS profiling for inhibitors of Plasmodium falciparum proliferation (AID 504749). Further: nearly all actives have a fitted effect of over 60% in size. Further: potency means the concentration at half of the fitted maximal effect. The note with it: P. falciparum in erythrocytes, SYBR Green DNA, 72 h; series mostly up to 12.8 µM. Summed up:
(§1)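 SYBR Green fluorescence of parasite DNA, read after lysis and overnight dark incubation, measured growth over 72 h in erythrocyte culture at 0.3% parasitemia and 2.5% hematocrit. Data normalised to DMSO and 0.29 uM artemisinin, with plate-drift correction.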

For a further experiment, the system named is ATS95. Described as above. The note with it: P. falciparum in erythrocytes, SYBR Green DNA, 72 h; series mostly up to 12.8 µM. The method, boiled down: as §1
A further experiment has as its system CP185. The experiment is described as above. The note with it: P. falciparum in erythrocytes, SYBR Green DNA, 72 h; series mostly up to 12.8 µM. The method, boiled down:
as §1

The test system of the next experiment is CP201. Described as above. The note with it: P. falciparum in erythrocytes, SYBR Green DNA, 72 h; series mostly up to 12.8 µM. The method, boiled down: as §1
For another experiment, the system named is CP211. The experiment is described as above. Particulars: P. falciparum in erythrocytes, SYBR Green DNA, 72 h; series mostly up to 12.8 µM. Summed up:
as §1

For another experiment, the system named is CP238. The experiment is described as above. Particulars: P. falciparum in erythrocytes, SYBR Green DNA, 72 h; series mostly up to 12.8 µM. Summed up: as §1
The subject of a further experiment is CP256. The description is as above. The note with it: P. falciparum in erythrocytes, SYBR Green DNA, 72 h; series mostly up to 12.8 µM. Summed up:
as §1

For the next experiment, the system named is CP262. The experiment is described as above. Particulars: P. falciparum in erythrocytes, SYBR Green DNA, 72 h; series mostly up to 12.8 µM. The method, boiled down:
as §1

Another experiment concerns CP266. The description is as above. The note with it: P. falciparum in erythrocytes, SYBR Green DNA, 72 h; series mostly up to 28.7 µM. Summed up: as §1
A further experiment deals with CP297. The experiment is described as above. The note with it: P. falciparum in erythrocytes, SYBR Green DNA, 72 h; series mostly up to 12.8 µM. The method, boiled down: as §1
The next experiment concerns CP305. Described as above. The note with it: P. falciparum in erythrocytes, SYBR Green DNA, 72 h; series mostly up to 12.8 µM. The method, boiled down: as §1
A further experiment relates to CP325. The experiment is described as above. Particulars: P. falciparum in erythrocytes, SYBR Green DNA, 72 h; series mostly up to 12.8 µM. The method, boiled down: as §1
In a further experiment the test system is CP335. Described as above. Particulars: P. falciparum in erythrocytes, SYBR Green DNA, 72 h; series mostly up to 12.8 µM. The method, boiled down:
as §1

The subject of a further experiment is DFO2036. The experiment is described as above. The note with it: P. falciparum in erythrocytes, SYBR Green DNA, 72 h; series mostly up to 12.8 µM. Summed up: as §1
For a further experiment, the system named is DIV17. Described as above. Particulars: P. falciparum in erythrocytes, SYBR Green DNA, 72 h; series mostly up to 12.8 µM. Summed up:
as §1

A further experiment relates to ECU. Described as above. Particulars: P. falciparum in erythrocytes, SYBR Green DNA, 72 h; series mostly up to 12.8 µM. The method, boiled down:
as §1

A further experiment deals with FAB9. The description is as above. Particulars: P. falciparum in erythrocytes, SYBR Green DNA, 72 h; series mostly up to 12.8 µM. The method, boiled down:
as §1

The test system of a further experiment is HB3. The experiment is described as above. The note with it: P. falciparum in erythrocytes, SYBR Green DNA, 72 h; series mostly up to 12.8 µM. The method, boiled down:
as §1

The next experiment relates to ICS. The experiment is described as above. Particulars: P. falciparum in erythrocytes, SYBR Green DNA, 72 h; series mostly up to 12.8 µM. The method, boiled down: as §1
For another experiment, the system named is JCK. The description is as above. Particulars: P. falciparum in erythrocytes, SYBR Green DNA, 72 h; series mostly up to 12.8 µM. Summed up:
as §1

The next experiment has as its system PC15. The description is as above. The note with it: P. falciparum in erythrocytes, SYBR Green DNA, 72 h; series mostly up to 12.8 µM. The method, boiled down:
as §1

In another experiment the test system is PC26. The experiment is described as above. The note with it: P. falciparum in erythrocytes, SYBR Green DNA, 72 h; series mostly up to 12.8 µM. The method, boiled down:
as §1

The next experiment has as its system PC49. The experiment is described as above. Particulars: P. falciparum in erythrocytes, SYBR Green DNA, 72 h; series mostly up to 12.8 µM. Summed up:
as §1

The subject of another experiment is SC27B. The experiment is described as above. Particulars: P. falciparum in erythrocytes, SYBR Green DNA, 72 h; series mostly up to 12.8 µM. Summed up:
as §1

A further experiment concerns TAB109. The description is as above. The note with it: P. falciparum in erythrocytes, SYBR Green DNA, 72 h; series mostly up to 12.8 µM. The method, boiled down:
as §1

The subject of another experiment is TAB113. Described as above. The note with it: P. falciparum in erythrocytes, SYBR Green DNA, 72 h; series mostly up to 12.8 µM. The method, boiled down:
as §1

The subject of the next experiment is W2. Described as above. The note with it: P. falciparum in erythrocytes, SYBR Green DNA, 72 h; series mostly up to 12.8 µM. The method, boiled down: as §1
Experiment [6] in a line: qHTS profiling of the MIPE4 collection as inhibitors of Plasmodium falciparum (3D7) proliferation (AID 743344; call rule not given here;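 further: scaled between DMSO vehicle wells and 0.29 µM artemisinin as full inhibition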). The note with it: P. falciparum 3D7 in erythrocytes, SYBR Green DNA fluorescence, 72 h; at 5.51 µM (top of the series) unless noted. The method, boiled down: (§2)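 Parasite DNA was quantified by SYBR Green I fluorescence (ex 485, em 535 nm) after overnight lysis in saponin/Triton buffer at room temperature. Cultures at 0.3% parasitemia and 2.5% hematocrit were first exposed to compound for 72 h at 37 C; signals were normalised to artemisinin (0.29 uM) and vehicle wells.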

A short description of experiment [7]: qHTS profiling of the MIPE4 collection as inhibitors of Plasmodium falciparum (DD2) proliferation (AID 743345; call rule not given here). Particulars: P. falciparum Dd2 in erythrocytes, SYBR Green DNA, 72 h; at 5.51 µM (top of the series) unless noted. Summed up:
as §2

Experiment [8] in a line: qHTS profiling of the MIPE4 collection as inhibitors of Plasmodium falciparum (DD2) proliferation (Rep 2) (AID 743346; call rule not given here). The note with it: P. falciparum Dd2 in erythrocytes, SYBR Green DNA, 72 h; at 5.51 µM (top of the series) unless noted. Summed up:
as §2

Experiment [9] in a line: qHTS profiling of the MIPE4 collection as inhibitors of Plasmodium falciparum (HB3) proliferation (AID 743347; call rule not given here;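 further: plate controls were DMSO vehicle wells for no effect and artemisinin wells for full effect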). The note with it: P. falciparum HB3 in erythrocytes, SYBR Green DNA, 72 h; at 5.51 µM (top of the series) unless noted. The method, boiled down:
as §2

Chain of Dual specificity protein kinase CLK4 (Homo sapiens) (Q9HAZ1 whole entry, looked up): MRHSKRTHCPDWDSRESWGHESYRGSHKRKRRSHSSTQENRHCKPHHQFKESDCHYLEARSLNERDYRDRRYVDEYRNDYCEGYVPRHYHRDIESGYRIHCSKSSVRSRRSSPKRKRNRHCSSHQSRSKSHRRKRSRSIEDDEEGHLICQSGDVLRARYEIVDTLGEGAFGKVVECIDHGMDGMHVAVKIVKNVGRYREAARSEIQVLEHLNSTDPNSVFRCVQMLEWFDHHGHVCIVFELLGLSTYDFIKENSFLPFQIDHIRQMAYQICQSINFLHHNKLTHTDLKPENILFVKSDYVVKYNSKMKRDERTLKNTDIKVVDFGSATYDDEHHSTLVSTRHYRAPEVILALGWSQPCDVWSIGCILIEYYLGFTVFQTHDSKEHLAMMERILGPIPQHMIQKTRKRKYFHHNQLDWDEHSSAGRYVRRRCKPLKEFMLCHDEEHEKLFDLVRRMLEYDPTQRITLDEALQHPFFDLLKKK

With `O=c1ccc2cc(O)c(O)cc2o1`, in experiment [1], the Potency was 10 µM (active).
For the compound `COc1ccc2[nH]cc(CCNc3ncnc4ccc(-c5ccc6c(c5)OCO6)cc34)c2c1`, the Potency in experiment [2] was 0.0708 µM (active).
`COc1cc(/C=C/C(=O)/C=C(O)/C=C/c2ccc(O)c(OC)c2)ccc1O`: the compound was classed as inactive in experiment [3] and in experiment [5]. Further, the Potency entry (in experiment [4]; with ATS189; with ATS95; in the experiment with CP185; with CP201; in the experiment with CP211) was “inactive” throughout. The Potency result in the experiment on CP238, with CP256, in the experiment on CP262, in the experiment with CP266, in the experiment on CP305 and with CP325 was “inactive” in each case. In addition, the Potency result in the experiment with CP335, in the experiment with DFO2036, in the experiment on ECU, in the experiment on FAB9, in the experiment with HB3 and with JCK was “inactive” in each case. Further, the Potency result with PC15, in the experiment with PC49, with SC27B, in the experiment on TAB109 and in the experiment with TAB113 was “inactive” each time. Also, the Potency is 15.1 µM (active) in the experiment on CP297; 12 µM (active) with DIV17; 10 µM (active) with ICS; 12 µM (active) in the experiment with PC26; 15.1 µM (active) in the experiment on W2.
For `NCCC[C@H](N)CC(=O)N[C@H]1CNC(=O)[C@H]([C@H]2C[C@H](O)N=C(N)N2)NC(=O)C(=CNC(N)=O)NC(=O)[C@H](CO)NC(=O)[C@H](CO)NC1=O` (β3hOrn-[Dap]SS[ΔAla(3-NHCONH2)][X4]; lactam 1-C), the parasite growth, % of DMSO control in [6] was found to be 66.2%. In addition, the parasite growth remaining, % of DMSO control (lower = more inhibition) in experiment [7] turned out to be 79.9%. The parasite growth, % of control (lower = inhibition) in experiment [8] was 92.5%. This compound also gave a growth, % of control in experiment [9] of 71.8%.
